Laboratory results as given in the supplement of paper PMC10849652.
Targets with a hit are over-represented here; the source holds about 8,800 in all. About 0.5% of all pairs of compound and target were hits.

Legend:
Assay in all cases: log2 fold change, soluble protein after heating vs DMSO (PISA); higher = thermal stabilisation; K562 lysate, 10 uM; active = over 0.2 and 3.5 SD of the protein, either way, in both replicates (recomputed)
erlotinib = compound: C#Cc1cccc(Nc2ncnc3cc(OCCOC)c(OCCOC)cc23)c1 [erlotinib]
Method in brief: (§1)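 Pellets of K562 cells were dounce-homogenised in PBS pH 7.4 with 1 mM MgCl2, and the crude extract was held at 1 mg/mL protein for a 30 min treatment with 10 μM compound. Aliquots were heated for 3 min over 48°C-58°C and pooled before NP-40 was added to 0.5% at 4°C. The supernatant from 21,000xg for 90 min was quantified by TMTpro 16plex LC-MS/MS with channel sums equalised. Values are reported from duplicates as log-two fold change in thermal stability relative to solvent controls.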

[1] = compound: C/C(=N\NC(=O)C1=CC(=CC=C1)S(=O)(=O)N2CCOCC2)/C3=C(C=CC(=C3)Cl)O
Method in brief: as §1

[2] = compound: C1=CC(=CC=C1C2=NC3=C(N2)C=C(C=C3)C(=O)N)OC4=CC=C(C=C4)Cl
Method in brief: as §1

[3] = compound: C1=CC2=C(C=CC(=C2)/C=C\3/C(=O)NC(=NCC4=CC=CS4)S3)N=C1
Method in brief: as §1

[4] = compound: C1=CC2=NC=CN=C2C=C1/C=C/3\C(=O)NC(=O)S3
Method in brief: as §1

[5] = compound: C1=CC=C(C=C1)C2=NC(=C(N2)C3=CC=NC=C3)C4=CC(=C(C=C4)Cl)O
Method in brief: as §1

[6] = compound: C1=CC=C2C(=C1)C3=NNC4=CC=CC(=C43)C2=O
Method in brief: as §1

[7] = compound: C1CCN(C1)C(=O)NC2=CC=CC(=C2)NC3=NC=C(C(=N3)NCCC4=CN=CN4)Br
Method in brief: as §1

[8] = compound: C1CN(CCC1(CC2=CC=C(C=C2)Cl)N)C3=NC=NC4=C3C=CN4
Method in brief: as §1

IRAK-1-4 Inhibitor I = compound: C1COCCN1CCN2C3=CC=CC=C3N=C2NC(=O)C4=CC(=CC=C4)[N+](=O)[O-] [IRAK-1-4 Inhibitor I]
Method in brief: as §1

ibrutinib = compound: C=CC(=O)N1CCC[C@@H](n2nc(-c3ccc(Oc4ccccc4)cc3)c3c(N)ncnc32)C1 [ibrutinib]
Method in brief: as §1

[9] = compound: CC(=O)c1cnc2ccc(-c3cc(Cl)c(O)c(Cl)c3)nc2c1N[C@H]1CC[C@H](CN(C)C)CC1
Method in brief: as §1

ralimetinib = compound: CC(C)(C)Cn1c(N)nc2ccc(-c3[nH]c(C(C)(C)C)nc3-c3ccc(F)cc3)nc21 [ralimetinib]
Method in brief: as §1

[10] = compound: CC(C)(O)CC(=O)NCCn1ccc2ncnc(Nc3ccc(Oc4cccc(C(F)(F)F)c4)c(Cl)c3)c21
Method in brief: as §1

[11] = compound: CC(C)C1=C2N=C(C=C(N2N=C1)NCC3=CC=CC=C3)NCCCCCCN
Method in brief: as §1

[12] = compound: CC1=C(C(CC(=O)N1)C2=CC=C(C=C2)C(F)(F)F)C(=O)NC3=C(C=C4C(=C3)C=NN4)F
Method in brief: as §1

[13] = compound: CC1=C(C2=C(C=C1)C(=O)C3=CC=CC=C3N2CCCN)C
Method in brief: as §1

[14] = compound: CC1=C(C=C(C=C1)NC(=O)C2=CC(=CC=C2)C(C)(C)C#N)NC3=CC4=C(C=C3)N=CN(C4=O)C
Method in brief: as §1

[15] = compound: CC1=C(C=C(C=C1)NC(=O)C2=CC(=CC=C2)N(C)C)NC(=O)C3=CC=C(C=C3)O
Method in brief: as §1

[16] = compound: CC1=CC=C(C=C1)SC2=C3C=C(SC3=CN=C2)C(=O)N
Method in brief: as §1

Measured: log2 fold change

RPL31 (UniProt P62899)
inactive: erlotinib -0.018 | [1] -0.097 | [2] -0.03 | [3] -0.01 | [4] 0.001 | [5] 0 | [6] 0.038 | [7] 0.043 | [8] -0.039 | IRAK-1-4 Inhibitor I 0.026 | ibrutinib -0.031 | [9] -0.011 | ralimetinib 0.009 | [10] -0.022 | [11] 0.003 | [12] -0.06 | [13] -0.043 | [14] -0.013 | [15] -0.021 | [16] 0.016

SAR1A (UniProt Q9NR31)
Sequence of UniProt Q9NR31 (Q9NR31 whole entry, looked up): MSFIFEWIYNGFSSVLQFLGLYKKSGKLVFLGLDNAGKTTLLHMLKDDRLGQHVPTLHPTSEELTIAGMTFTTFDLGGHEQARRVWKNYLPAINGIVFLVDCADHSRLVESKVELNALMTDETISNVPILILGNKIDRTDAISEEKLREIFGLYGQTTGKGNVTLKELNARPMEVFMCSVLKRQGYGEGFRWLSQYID
inactive: erlotinib -0.268 | [1] -0.112 | [2] 0.05 | [3] -0.019 | [4] -0.063 | [5] -0.056 | [6] 0.048 | [7] -0.08 | [8] 0.001 | IRAK-1-4 Inhibitor I -0.029 | ibrutinib -0.082 | [9] -0.105 | ralimetinib 0.027 | [10] -0.028 | [11] 0.026 | [12] 0.163 | [13] -0.042 | [14] 0.021 | [15] -0.045 | [16] 0.112

RAD50 isoform 2 (UniProt Q92878)
inactive: erlotinib -0.009 | [1] -0.007 | [2] 0.019 | [3] 0.006 | [4] -0.014 | [5] -0.023 | [6] -0.039 | [7] 0.005 | [8] -0.01 | IRAK-1-4 Inhibitor I -0.054 | ibrutinib 0.002 | [9] -0.01 | ralimetinib 0.01 | [10] 0.018 | [11] 0 | [12] -0.001 | [13] 0.03 | [14] 0 | [15] 0.017 | [16] -0.006

RPS26P11 (UniProt Q5JNZ5)
inactive: erlotinib -0.028 | [1] -0.021 | [2] -0.015 | [3] -0.01 | [4] 0.039 | [5] 0.005 | [6] -0.046 | [7] -0.045 | [8] 0.008 | IRAK-1-4 Inhibitor I 0.001 | ibrutinib -0.037 | [9] 0.004 | ralimetinib 0.008 | [10] -0.034 | [11] -0.019 | [12] -0.013 | [13] -0.034 | [14] 0.024 | [15] 0.025 | [16] 0.016

S100A11 (UniProt P31949)
Sequence of UniProt P31949 (P31949 whole entry, looked up): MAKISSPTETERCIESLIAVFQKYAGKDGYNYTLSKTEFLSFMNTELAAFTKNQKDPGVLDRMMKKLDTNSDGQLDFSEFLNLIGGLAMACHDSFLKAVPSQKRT
inactive: erlotinib 0.02 | [1] 0.034 | [2] 0.02 | [3] -0.008 | [4] -0.028 | [5] -0.009 | [6] -0.055 | [7] 0.071 | [8] 0.074 | IRAK-1-4 Inhibitor I -0.025 | ibrutinib -0.011 | [9] -0.049 | ralimetinib -0.009 | [10] -0.017 | [11] -0.02 | [12] -0.024 | [13] 0.003 | [14] 0.058 | [15] 0.028 | [16] 0.037

SCAF1 (UniProt Q9H7N4)
inactive: erlotinib 0.016 | [1] 0.113 | [2] 0.066 | [3] 0.218 | [4] 0.025 | [5] -0.022 | [6] 0.033 | [7] 0.047 | [8] 0.041 | IRAK-1-4 Inhibitor I 0.081 | ibrutinib 0.219 | [9] -0.054 | ralimetinib -0.025 | [10] 0.171 | [11] 0.042 | [12] 0.065 | [13] -0.06 | [14] 0.056 | [15] 0.056 | [16] 0.002

RARS (UniProt P54136)
Sequence of UniProt P54136 (P54136 whole entry, looked up): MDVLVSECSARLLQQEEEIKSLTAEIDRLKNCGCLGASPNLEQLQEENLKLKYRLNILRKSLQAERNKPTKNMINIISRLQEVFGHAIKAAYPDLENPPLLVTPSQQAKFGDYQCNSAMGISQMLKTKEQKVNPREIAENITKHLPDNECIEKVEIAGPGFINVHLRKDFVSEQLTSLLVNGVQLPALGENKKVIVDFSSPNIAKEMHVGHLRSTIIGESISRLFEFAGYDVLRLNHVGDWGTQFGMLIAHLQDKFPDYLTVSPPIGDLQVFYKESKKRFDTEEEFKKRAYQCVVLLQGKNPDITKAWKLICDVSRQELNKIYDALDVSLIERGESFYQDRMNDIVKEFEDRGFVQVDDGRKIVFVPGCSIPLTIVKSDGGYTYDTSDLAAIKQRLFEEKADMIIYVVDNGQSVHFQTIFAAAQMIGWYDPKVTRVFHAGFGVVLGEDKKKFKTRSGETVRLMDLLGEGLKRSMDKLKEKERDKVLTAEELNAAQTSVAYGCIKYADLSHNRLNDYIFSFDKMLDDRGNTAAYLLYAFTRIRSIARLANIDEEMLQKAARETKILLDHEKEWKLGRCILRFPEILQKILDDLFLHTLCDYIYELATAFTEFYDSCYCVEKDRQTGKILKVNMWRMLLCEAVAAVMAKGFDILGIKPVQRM
inactive: erlotinib 0.037 | [1] 0.029 | [2] -0.023 | [3] 0.023 | [4] 0.043 | [5] 0.029 | [6] -0.025 | [7] -0.005 | [8] 0.005 | IRAK-1-4 Inhibitor I 0.008 | ibrutinib -0.001 | [9] -0.003 | ralimetinib 0.062 | [10] 0.048 | [11] 0.033 | [12] -0.019 | [13] 0.015 | [14] -0.003 | [15] 0.06 | [16] 0.033

RAPGEF4 (UniProt Q8WZA2)
inactive: erlotinib 0.181 | [1] 0.057 | [2] 0.049 | [3] -0.016 | [4] -0.019 | [5] -0.092 | [6] -0.195 | [7] -0.043 | [8] 0.12 | IRAK-1-4 Inhibitor I 0.184 | ibrutinib -0.026 | [9] -0.129 | ralimetinib -0.001 | [10] -0.328 | [11] 0.044 | [13] 0.046 | [14] 0.442 | [15] -0.004 | [16] -0.166

RALGAPB (UniProt Q86X10)
inactive: erlotinib 0.024 | [1] -0.047 | [2] 0.051 | [3] 0.018 | [4] 0 | [5] -0.038 | [6] -0.074 | [7] -0.008 | [8] 0.049 | IRAK-1-4 Inhibitor I 0.033 | ibrutinib 0.066 | [9] -0.002 | ralimetinib 0.033 | [10] -0.038 | [11] 0.003 | [12] -0.048 | [13] 0.029 | [14] 0.065 | [15] 0.032 | [16] 0.01

RBM22 (UniProt Q9NW64)
Sequence of UniProt Q9NW64 (Q9NW64 whole entry, looked up): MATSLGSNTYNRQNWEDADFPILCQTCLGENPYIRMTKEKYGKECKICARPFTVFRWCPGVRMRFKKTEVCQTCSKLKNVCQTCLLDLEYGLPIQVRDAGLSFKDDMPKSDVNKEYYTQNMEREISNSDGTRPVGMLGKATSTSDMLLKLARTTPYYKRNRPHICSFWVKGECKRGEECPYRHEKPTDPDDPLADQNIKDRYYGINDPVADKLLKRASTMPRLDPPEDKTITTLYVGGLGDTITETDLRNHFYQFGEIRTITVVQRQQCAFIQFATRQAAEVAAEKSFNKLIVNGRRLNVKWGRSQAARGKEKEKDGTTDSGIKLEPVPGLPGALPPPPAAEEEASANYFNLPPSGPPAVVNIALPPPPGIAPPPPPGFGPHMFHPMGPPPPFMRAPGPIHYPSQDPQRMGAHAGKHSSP
inactive: erlotinib 0.028 | [1] -0.005 | [2] 0.025 | [3] -0.07 | [4] 0.013 | [5] -0.034 | [6] -0.021 | [7] -0.02 | [8] 0.009 | IRAK-1-4 Inhibitor I 0.018 | ibrutinib 0.01 | [9] -0.007 | ralimetinib -0.03 | [10] -0.044 | [11] -0.033 | [12] 0.009 | [13] -0.014 | [14] 0.043 | [15] -0.01 | [16] -0.006

RAD54L2 (UniProt Q9Y4B4)
Sequence of UniProt Q9Y4B4 (Q9Y4B4 whole entry, looked up): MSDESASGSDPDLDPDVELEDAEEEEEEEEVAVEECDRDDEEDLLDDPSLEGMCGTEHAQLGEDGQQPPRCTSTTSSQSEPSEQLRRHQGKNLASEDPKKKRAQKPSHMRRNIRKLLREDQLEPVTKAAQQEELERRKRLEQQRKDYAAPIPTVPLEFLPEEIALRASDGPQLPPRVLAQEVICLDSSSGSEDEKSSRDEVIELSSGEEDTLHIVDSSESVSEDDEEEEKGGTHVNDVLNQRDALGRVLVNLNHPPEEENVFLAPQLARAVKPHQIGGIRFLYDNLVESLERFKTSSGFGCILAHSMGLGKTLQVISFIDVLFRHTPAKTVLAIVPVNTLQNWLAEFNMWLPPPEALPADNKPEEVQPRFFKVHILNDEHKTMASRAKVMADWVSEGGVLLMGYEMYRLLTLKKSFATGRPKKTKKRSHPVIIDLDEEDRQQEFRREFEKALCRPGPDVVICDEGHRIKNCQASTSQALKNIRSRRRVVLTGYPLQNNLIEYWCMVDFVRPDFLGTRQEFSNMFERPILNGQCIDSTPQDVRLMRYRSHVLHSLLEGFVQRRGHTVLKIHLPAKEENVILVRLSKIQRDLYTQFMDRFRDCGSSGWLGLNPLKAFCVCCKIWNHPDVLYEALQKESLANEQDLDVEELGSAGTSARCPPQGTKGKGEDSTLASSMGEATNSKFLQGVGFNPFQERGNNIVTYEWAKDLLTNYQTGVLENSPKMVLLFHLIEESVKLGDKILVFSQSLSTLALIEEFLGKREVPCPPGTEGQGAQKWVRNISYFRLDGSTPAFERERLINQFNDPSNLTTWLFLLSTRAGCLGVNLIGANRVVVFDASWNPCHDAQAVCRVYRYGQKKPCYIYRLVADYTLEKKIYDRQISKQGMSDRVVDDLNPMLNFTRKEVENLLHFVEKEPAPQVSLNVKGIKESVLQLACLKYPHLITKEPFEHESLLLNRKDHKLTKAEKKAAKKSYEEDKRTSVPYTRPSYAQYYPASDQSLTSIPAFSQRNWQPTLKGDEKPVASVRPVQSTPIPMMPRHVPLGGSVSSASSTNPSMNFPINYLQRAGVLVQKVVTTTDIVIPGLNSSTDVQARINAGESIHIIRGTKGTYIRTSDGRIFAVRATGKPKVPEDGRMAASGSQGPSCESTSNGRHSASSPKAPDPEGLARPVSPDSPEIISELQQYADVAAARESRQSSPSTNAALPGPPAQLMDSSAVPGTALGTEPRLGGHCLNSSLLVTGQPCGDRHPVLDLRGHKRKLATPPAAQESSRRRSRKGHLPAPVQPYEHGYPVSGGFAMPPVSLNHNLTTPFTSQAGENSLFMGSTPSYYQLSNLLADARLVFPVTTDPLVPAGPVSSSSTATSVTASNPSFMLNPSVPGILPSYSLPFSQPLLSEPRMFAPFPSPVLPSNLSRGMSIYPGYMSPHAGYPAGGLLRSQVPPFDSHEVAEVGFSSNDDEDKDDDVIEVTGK
inactive: erlotinib 0.186 | [1] -0.176 | [2] -0.103 | [3] -0.035 | [4] -0.135 | [6] 0.002 | [7] -0.046 | [8] 0.055 | ibrutinib -0.005 | [9] 0.23 | [11] -0.073 | [12] 0.131 | [13] -0.051 | [14] 0.031 | [16] 0.094

RETREG2 (UniProt Q8NC44)
inactive: erlotinib -0.08 | [1] 0.036 | [2] -0.115 | [3] -0.055 | [4] 0.049 | [5] 0.035 | [6] -0.063 | [7] 0.022 | [8] 0.075 | IRAK-1-4 Inhibitor I 0.106 | ibrutinib 0.011 | [9] 0.009 | ralimetinib 0.071 | [10] -0.129 | [11] 0.062 | [12] 0.127 | [14] 0.051 | [15] 0.116 | [16] 0.011

SAMD4A (UniProt Q9UPU9)
inactive: erlotinib -0.172 | [1] -0.014 | [2] 0.11 | [3] 0.097 | [4] -0.153 | [5] 0.11 | [6] -0.041 | [7] -0.046 | [8] 0.013 | IRAK-1-4 Inhibitor I 0.063 | ibrutinib -0.014 | [9] 0.052 | ralimetinib 0.395 | [10] 0.097 | [11] 0.094 | [13] -0.008 | [14] 0.025 | [15] 0.196 | [16] 0.088

RETSAT (UniProt Q6NUM9)
Sequence of UniProt Q6NUM9 (Q6NUM9 whole entry, looked up): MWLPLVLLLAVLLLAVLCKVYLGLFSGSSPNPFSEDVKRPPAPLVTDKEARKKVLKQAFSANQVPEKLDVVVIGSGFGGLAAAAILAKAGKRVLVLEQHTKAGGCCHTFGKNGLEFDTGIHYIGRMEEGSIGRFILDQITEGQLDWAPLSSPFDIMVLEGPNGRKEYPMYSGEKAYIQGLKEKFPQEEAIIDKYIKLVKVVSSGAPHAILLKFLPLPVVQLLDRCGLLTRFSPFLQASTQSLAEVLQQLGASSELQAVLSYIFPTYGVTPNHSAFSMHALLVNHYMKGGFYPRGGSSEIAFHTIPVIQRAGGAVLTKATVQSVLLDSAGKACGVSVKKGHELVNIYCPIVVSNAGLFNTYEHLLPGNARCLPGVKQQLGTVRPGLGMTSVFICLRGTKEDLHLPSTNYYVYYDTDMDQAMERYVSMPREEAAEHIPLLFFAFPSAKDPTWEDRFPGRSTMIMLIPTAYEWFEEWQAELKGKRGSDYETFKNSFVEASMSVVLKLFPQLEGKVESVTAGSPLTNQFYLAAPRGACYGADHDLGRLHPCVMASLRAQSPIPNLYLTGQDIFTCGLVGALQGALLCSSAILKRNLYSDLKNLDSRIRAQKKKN
inactive: erlotinib -0.092 | [1] 0.054 | [2] 0.026 | [3] 0.021 | [4] -0.092 | [5] -0.004 | [6] -0.152 | [7] -0.077 | [8] -0.052 | IRAK-1-4 Inhibitor I 0.148 | ibrutinib -0.091 | [9] 0.073 | ralimetinib -0.057 | [10] -0.134 | [11] 0.07 | [13] -0.113 | [14] 0.226 | [15] -0.015 | [16] -0.24

RAC2 (UniProt P15153)
inactive: erlotinib 0.009 | [1] 0.018 | [2] 0.014 | [3] -0.035 | [4] -0.01 | [5] 0.012 | [6] 0.034 | [7] 0.069 | [8] -0.036 | IRAK-1-4 Inhibitor I 0.024 | ibrutinib 0.094 | [9] -0.04 | ralimetinib 0.07 | [10] -0.027 | [11] 0.047 | [12] -0.005 | [13] 0.017 | [14] -0.022 | [15] 0.045 | [16] -0.014

RECQL4 (UniProt O94761)
Sequence of UniProt O94761 (O94761 whole entry, looked up): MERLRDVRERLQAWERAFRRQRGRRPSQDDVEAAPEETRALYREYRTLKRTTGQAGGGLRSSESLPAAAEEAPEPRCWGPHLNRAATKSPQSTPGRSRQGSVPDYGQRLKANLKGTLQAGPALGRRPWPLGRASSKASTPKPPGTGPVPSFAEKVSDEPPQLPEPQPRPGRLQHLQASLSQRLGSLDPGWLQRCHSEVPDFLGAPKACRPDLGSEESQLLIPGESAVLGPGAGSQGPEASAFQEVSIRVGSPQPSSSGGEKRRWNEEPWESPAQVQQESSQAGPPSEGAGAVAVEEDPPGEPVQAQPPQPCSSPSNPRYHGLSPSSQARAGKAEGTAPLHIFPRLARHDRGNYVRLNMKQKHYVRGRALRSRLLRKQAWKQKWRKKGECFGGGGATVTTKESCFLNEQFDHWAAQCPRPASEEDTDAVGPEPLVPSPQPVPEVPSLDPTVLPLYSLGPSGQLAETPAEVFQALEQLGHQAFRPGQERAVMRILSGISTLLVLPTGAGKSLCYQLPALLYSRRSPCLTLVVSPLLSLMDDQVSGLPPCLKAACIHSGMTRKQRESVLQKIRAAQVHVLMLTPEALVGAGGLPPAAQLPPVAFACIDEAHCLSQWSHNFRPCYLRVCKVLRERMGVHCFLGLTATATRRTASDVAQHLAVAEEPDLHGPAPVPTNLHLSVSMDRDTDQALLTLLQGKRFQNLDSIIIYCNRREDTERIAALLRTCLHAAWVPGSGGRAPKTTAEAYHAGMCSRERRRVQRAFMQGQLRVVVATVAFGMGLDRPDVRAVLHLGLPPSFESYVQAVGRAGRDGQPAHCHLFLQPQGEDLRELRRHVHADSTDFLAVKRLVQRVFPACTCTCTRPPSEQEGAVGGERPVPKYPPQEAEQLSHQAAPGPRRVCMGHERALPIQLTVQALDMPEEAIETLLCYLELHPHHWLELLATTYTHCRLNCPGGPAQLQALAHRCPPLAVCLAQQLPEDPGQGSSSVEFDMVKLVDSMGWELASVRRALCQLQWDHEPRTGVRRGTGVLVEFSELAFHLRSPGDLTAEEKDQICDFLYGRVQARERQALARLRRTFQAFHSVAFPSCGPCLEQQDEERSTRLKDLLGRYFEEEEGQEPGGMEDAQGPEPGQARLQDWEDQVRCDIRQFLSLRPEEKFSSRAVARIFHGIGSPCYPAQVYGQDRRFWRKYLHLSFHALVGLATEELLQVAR
inactive: erlotinib -0.041 | [1] 0.023 | [2] -0.025 | [3] 0.195 | [4] -0.081 | [5] 0.018 | [6] -0.039 | [7] -0.035 | [8] 0.013 | IRAK-1-4 Inhibitor I 0.015 | ibrutinib 0.016 | ralimetinib -0.034 | [10] -0.06 | [11] 0.039 | [12] -0.017 | [13] 0.076 | [14] 0 | [15] 0.044

RTTN (UniProt Q86VV8)
inactive: erlotinib -0.002 | [1] -0.196 | [2] -0.123 | [3] -0.103 | [4] 0.045 | [5] -0.043 | [6] -0.056 | [7] 0.14 | [8] 0.036 | IRAK-1-4 Inhibitor I 0.098 | ibrutinib 0.095 | [9] 0.155 | ralimetinib 0.145 | [10] -0.137 | [11] 0.379 | [12] -0.053 | [13] 0.015 | [15] -0.004 | [16] 0.112
